# PubChem BioAssay AID743327 (National Center for Advancing Translational Sciences (NCATS), 2014)
# Active and inactive are the calls of the source. Calls follow the shape of the full dose curve. *1 amine or outer side, *2 acyl side, *3 side chain or, on linkers, in order; H or OH if unused. Where a SMILES comes first, the peptide text is derived from it. Bridges are numbered along the chain shown (N, C = ends). Roman numbers before positions name the chains, in order. [ ]: non-standard residue; d: D form. Actinocin(9to1) = Cc1c2oc3c(C)ccc(C(=O)[*:1])c3nc-2c(C(=O)[*:2])c(N)c1=O; NMeV = CN[CH](C(=O)O)C(C)C; Sar = CNCC(=O)O
# Assay: qHTS profiling of Chloroquine Analogs as inhibitors of Plasmodium falciparum (HB3) proliferation
# Details: P. falciparum HB3 proliferation; series mostly up to 28.7 µM
# Description: Plasmodium falciparum is a virulent malarial parasite that kills 1-2 million people worldwide each year. Transmitted by mosquitoes, the sporozoite form of the parasite enters the blood stream to infect hepatocytes, where they become merozoites that infect red blood cells (erythrocytes). Within erythrocytes, merozoites begin a […] cycle of growth and division, after which the parasite is released to infect new red blood cells. Gametocytes, which form within erythrocytes as well, circulate in the bloodstream and are ingested by the mosquito, thereby completing the life cycle. To profile malarial isolates for differential chemical responses and to identify inhibitors of malarial growth, an assay that measures P. falciparum growth and replication within erythrocytes was employed. This assay uses a DNA binding fluorescent dye (SYBR Green) to detect parasite DNA following cell lysis. Because mature erythrocytes lack DNA, only Plasmodium-derived DNA is detected.
# The SYBR Green viability assay was adapted from a method described previously (Plouffe et al., 2008). For screening 3 ul culture medium was dispensed into 1536 well black clear bottom plates (Aurora Biotechnologies) using a Multidrop Combi (Thermo Fisher Scientific Inc.), 23 nL compounds in DMSO were added by a pin tool (Kalypsys), and 5 ul of erythrocytes infected with P. falciparum (0.3% parasitemia, 2.5% hematocrit final concentration) were added. The plates were incubated at 37 C in a humidified incubator in 5% CO2 for 72 h, and 2 ul lysis buffer (20 mM Tris HCl, 10 mM EDTA, 0.16% saponin, 1.6% triton X, 10X SYBR Green I supplied as 10,000X […] by Invitrogen) was added to each well. The plates were mixed for 25 sec with gentle shaking and incubated overnight at room temperature in the dark. The following morning, fluorescence intensity at 485(14) nm excitation and 535(25) nm emission wavelengths was measured on an EnVision (Perkin Elmer) plate reader. Plate reads were normalized relative to the control inhibitor (0.29 uM artemisinin) and vehicle (DMSO) wells present on each plate and then corrected by an algorithm using vehicle-only control plates at the beginning and end of the compound plate stack.
row,Structure (SMILES),Potency
1,C[C@@H]1[C@@H](CC(C[C@H]2O[C@@H]3O[C@]4(C)CC[C@@H]5[C@H](C)CC[C@@H]([C@H]2C)[C@@]35OO4)C(=O)NCc2ccc(F)cc2)O[C@@H]2O[C@]3(C)CC[C@H]4[C@H](C)CC[C@@H]1[C@@]24OO3 (stereo not given in full),inactive
2,CC1=CC(=O)c2ccccc2C1=O,2370 nM (active)
3,Clc1ccc(COC(Cn2ccnc2)c2ccc(Cl)cc2Cl)c(Cl)c1 (stereo not given),inactive
4,Oc1cc(Cl)ccc1Oc1ccc(Cl)cc1Cl,1880 nM (active)
5,C[C@H]1[C@@H](OC(=O)CCC(=O)O)O[C@@H]2OC3(C)CC[C@H]4[C@H](C)CC[C@@H]1[C@@]24OO3,3 nM (active)
6,CC(=O)O[C@@]12CO[C@@H]1C[C@H](O)[C@@]1(C)C(=O)[C@H](O)C3=C(C)[C@@H](OC(=O)[C@H](O)[C@@H](NC(=O)OC(C)(C)C)c4ccccc4)C[C@@](O)([C@@H](OC(=O)c4ccccc4)[C@H]21)C3(C)C,9.4 nM (active)
7,C=CCON=C(C[C@H]1O[C@@H]2O[C@]3(C)CC[C@@H]4[C@H](C)CC[C@@H]([C@H]1C)[C@@]24OO3)[C@H]1O[C@@H]2O[C@]3(C)CC[C@H]4[C@H](C)CC[C@@H]([C@@H]1C)[C@@]24OO3,inactive
8,COc1cc(C=CC(=O)CC(=O)C=Cc2ccc(O)c(OC)c2)ccc1O,inactive
9,CCCCN(CCCC)CC(O)c1cc(Cl)cc2c1-c1ccc(Cl)cc1C2=Cc1ccc(Cl)cc1 (stereo not given),inactive
10,CCCC(=O)O[C@]1(C(=O)CCl)[C@H](C)C[C@@H]2[C@H]3CCC4=CC(=O)C=C[C@]4(C)[C@@]3(F)C(=O)C[C@@]21C,inactive
11,C#C[C@]1(O)CC[C@@H]2[C@H]3CCC4=CC(=O)CC[C@H]4[C@H]3C(=C)C[C@@]21CC,749 nM (active)
12,C[C@H]1c2cccc(O)c2C(O)=C2C(=O)[C@]3(O)C(O)=C(C(N)=O)C(=O)[C@@H](N(C)C)[C@@H]3[C@@H](O)[C@@H]21,8410 nM (active)
13,COc1ncnc(NS(=O)(=O)c2ccc(N)cc2)c1OC,1500 nM (active)
14,C[C@@H]1[C@@H](CC(C[C@H]2O[C@@H]3O[C@]4(C)CC[C@@H]5[C@H](C)CC[C@@H]([C@H]2C)[C@@]35OO4)C[S+](=O)([O-])c2ccc(COC(=O)N(C)C)cc2)O[C@@H]2O[C@]3(C)CC[C@H]4[C@H](C)CC[C@@H]1[C@@]24OO3 (stereo not given in full),6.7 nM (active)
15,C/C(=C\c1csc(C)n1)[C@@H]1C[C@@H]2O[C@]2(C)CCC[C@H](C)[C@H](O)[C@@H](C)C(=O)C(C)(C)[C@@H](O)CC(=O)O1,inactive
16,CCc1ccc(OCc2ccccc2C(=O)Nc2ccc3nc(C)cc(N)c3c2)cc1,1190 nM (active)
17,O=C1C(=O)c2ccccc2C(O)=C1C1CCC(c2ccc(Cl)cc2)CC1 (stereo not given),0.5 nM (active)
18,COC(=O)C1C2CC3c4[nH]c5cc(OC)ccc5c4CCN3CC2CC(OC(=O)c2cc(OC)c(OC)c(OC)c2)C1OC (stereo not given),inactive

row,Structure (SMILES),Potency
1,CN1CC[C@H](CN2c3ccccc3Sc3ccccc32)C1,10600 nM (active)
2,CCCCN(CCCC)CCC(O)c1cc2c(Cl)cc(Cl)cc2c2cc(C(F)(F)F)ccc12 (stereo not given),5.1 nM (active)
3,C[N+]1(C)CCC(=C(c2ccccc2)c2ccccc2)CC1,inactive
4,CN(C)c1ccc2nc3ccc(=[N+](C)C)cc-3sc2c1,4.9 nM (active)
5,Cc1cccc(C)c1NC(=O)C(C)N (stereo not given),inactive
6,Cc1cccc(C)c1OCC(N)C(C)C (stereo not given),18800 nM (active)
7,CNCCC(Oc1ccccc1OC)c1ccccc1 (stereo not given),3350 nM (active)
8,OB1OCc2cc(F)ccc21,inactive
9,"Cc1c2oc3c(C)ccc(C(=O)NC4C(=O)NC(C(C)C)C(=O)N5CCCC5C(=O)N(C)CC(=O)N(C)C(C(C)C)C(=O)OC4C)c3nc-2c(C(=O)NC2C(=O)NC(C(C)C)C(=O)N3CCCC3C(=O)N(C)CC(=O)N(C)C(C(C)C)C(=O)OC2C)c(N)c1=O (stereo not given) (I: TVP[Sar][NMeV] / II: TVP[Sar][NMeV]; ester I:1-I:C, II:1-II:C; linker I:N-II:N via Actinocin(9to1); configuration not given here)",inactive
10,CCN(CC)CCCC(C)Nc1ccnc2cc(Cl)ccc12 (stereo not given),inactive
11,CN([C@@H](Cc1ccc(OS(=O)(=O)c2cccc3cnccc23)cc1)C(=O)N1CCN(c2ccccc2)CC1)S(=O)(=O)c1cccc2cnccc12,inactive
12,CC(CNC1CCCCC1)OC(=O)c1ccccc1 (stereo not given),inactive
13,CN1C[C@H](C(=O)N[C@]2(C)O[C@@]3(O)[C@@H]4CCCN4C(=O)[C@H](Cc4ccccc4)N3C2=O)C[C@@H]2c3cccc4[nH]cc(c34)C[C@H]21,530 nM (active)
14,CO[C@H]1O[C@@H]2O[C@@]3(C)CC[C@@H]4[C@@H](C)CC[C@@H]([C@H]1C)[C@@]24OO3,inactive
15,CN(C)CC/C=C1\c2ccccc2COc2ccccc21,2540 nM (active)
16,CC(=O)N(O)CCCP(=O)(O)O,266 nM (active)
17,O=C(C[C@@H]1NCCC[C@@H]1O)Cn1cnc2ccccc2c1=O,inactive
